Measured values published in PubChem BioAssay (NCATS).
Results filed as inconclusive are left out. A call without a number means that no potency is given here. Where a structure was tested more than once in an assay, its records may differ in their call. The source made the active and inactive calls. Calls follow the shape of the dose curve; as a rule, active = well fitted curve in the direction sought with a large enough effect; inconclusive = small, poorly fitted or top-dose-only effect, or another doubt; inactive = no such curve, though single readings can be large; an effect the other way counts as inactive or inconclusive.

Legend:
[1] = target: Metallo-beta-lactamase type 2 (Klebsiella pneumoniae) (UniProt C7C422); test: qHTS to identify inhibitors of the New Delhi Metallo-beta-lactamase (NDM): assay validation screen against the NCATS LOPAC Collection (AID 1794843);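 also: nitrocefin turnover by NDM-1 measured as 485 nm absorbance at plateau; series mostly up to about 38 µM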
Metallo-beta-lactamase type 2 (Klebsiella pneumoniae), sequence (C7C422 whole entry, looked up): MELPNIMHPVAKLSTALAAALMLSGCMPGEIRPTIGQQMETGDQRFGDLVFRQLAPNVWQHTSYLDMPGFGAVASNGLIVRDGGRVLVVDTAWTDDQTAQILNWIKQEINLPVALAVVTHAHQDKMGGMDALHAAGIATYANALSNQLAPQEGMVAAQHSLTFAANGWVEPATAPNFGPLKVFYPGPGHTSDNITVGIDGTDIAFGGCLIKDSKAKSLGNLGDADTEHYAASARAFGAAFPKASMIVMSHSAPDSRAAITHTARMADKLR
In short: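 Nitrocefin hydrolysis (50 uM substrate stock) by NDM-1, 2 nM final, was followed by 485 nm absorbance after compound preincubation; buffer was 50 mM HEPES pH 7.0, 1 uM ZnSO4, 0.01% Tween20.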

[2] = target: Glutathione peroxidase 1 (Homo sapiens) (UniProt P07203); test: Primary qHTS Assay for Inhibitors of Recombinant Selenoprotein Glutathione Peroxidase 1 (GPX1) (AID 1845191); also: nearly all actives have a fitted effect of over 65% in size; also: potency is read from the fitted curve at half-maximal effect
Glutathione peroxidase 1 (Homo sapiens), sequence (P07203 whole entry, looked up): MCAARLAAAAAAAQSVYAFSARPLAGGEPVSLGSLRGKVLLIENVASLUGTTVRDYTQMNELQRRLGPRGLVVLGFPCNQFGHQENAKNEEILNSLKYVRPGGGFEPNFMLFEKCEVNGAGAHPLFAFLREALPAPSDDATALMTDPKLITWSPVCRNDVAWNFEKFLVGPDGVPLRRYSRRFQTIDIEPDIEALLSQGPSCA
In short: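 Recombinant GPX1 (10 nM final) was preincubated with compound for 30 min at room temperature, then reacted with 1 mM GSH, 0.5 mM CHP, 0.5 mM NADPH and 100 nM glutathione reductase; NADPH fluorescence (340/450 nm) was read at 0 and 15 min.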

[3] = target: Phospholipid hydroperoxide glutathione peroxidase GPX4 (Homo sapiens) (UniProt P36969); test: Primary qHTS Assay for Inhibitors of Recombinant Selenoprotein Glutathione Peroxidase 4 (GPX4) (AID 1845192); also: nearly all actives have a fitted effect of over 65% in size
Phospholipid hydroperoxide glutathione peroxidase GPX4 (Homo sapiens), sequence (P36969 whole entry, looked up): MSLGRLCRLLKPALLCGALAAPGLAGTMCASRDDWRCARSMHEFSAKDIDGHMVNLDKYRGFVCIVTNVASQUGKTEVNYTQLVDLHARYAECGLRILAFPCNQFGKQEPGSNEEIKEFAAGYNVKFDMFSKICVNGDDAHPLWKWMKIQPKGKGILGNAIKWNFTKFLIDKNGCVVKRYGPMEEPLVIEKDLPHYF
In short: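 GR-coupled readout: 100 nM GR, 1 mM GSH, 0.5 mM NADPH; NADPH fluorescence (ex 340/em 450 nm) read at t=0 and after 15 min RT. GPX4 200 nM, preincubated 30 min with compound; substrate 0.5 mM CHP.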

[4] = target: Luciferin 4-monooxygenase (Photinus pyralis) (UniProt P08659); test: Primary firefly luciferase (FLuc) qHTS assay for identification of artifact compounds. (AID 1845220); details: outcome: dose series up to 54.1 µM; also: nearly all actives have a fitted effect of over 60% in size
In short: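 In this counter-screen for luciferase artifacts, test compounds met substrate (10 uM each luciferin and ATP) before 10 nM enzyme started the reaction. Light output was measured 5 min later.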

[5] = Primary fluorescence-based thiol-reactive (MSTI) qHTS assay for identification of artifact compounds. (AID 1845221);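 also: series mostly up to about 54 µM; thiol-reactive compounds lower the probe fluorescence signal; nearly all actives have a fitted effect of over 65% in size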
In short: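 One-hour, room-temperature, dark incubation of compound with 4 uM MSTI in PBS (pH 7.4, 2% DMSO) precedes a fluorescence read at 525 nm excitation, 598 nm emission; Hill-equation fitting yields concentration-response values.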

[6] = test system: Nanoluciferase (engineered Oplophorus gracilirostris luciferase); test: Primary Nanoluciferase (NLuc) qHTS assay for identification of artifact compounds. (AID 1845222);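 also: NLuc secreted into diluted conditioned medium of S16 cells; series mostly up to about 54 µM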
In short: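 Using secreted nanoluciferase in S16 culture medium (0.22 um filtered, 1:55 dilution), compounds were preincubated 15 min at RT. Signal was generated with Nano-Glo reagent (1:100) over 5 min.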

## NCCCCCC(=O)O
[1]
  outcome: inactive
[2]
  Potency: inactive
[3]
  Potency: inactive

## CCN1CCCC1CNC(=O)c1cc(S(=O)(=O)CC)c(N)cc1OC (configuration not stated)
[1]
  outcome: inactive
[2]
  Potency: inactive
[3]
  Potency: inactive

## Cn1ccc2cc3c(cc21)CCN3C(=O)Nc1cccnc1
[1]
  outcome: inactive
[2]
  Potency: inactive
[3]
  Potency: inactive

## O=c1c(-c2ccc(O)cc2)coc2cc(O)cc(O)c12
[1]
  outcome: inactive
[2]
  Potency: inactive
[3]
  Potency: inactive

## COc1cc2c(c(OC)c1OC)-c1ccc(OC)c(=O)cc1[C@@H](NC(C)=O)CC2
[1]
  outcome: inactive
[2]
  Potency: inactive
[3]
  Potency: inactive

## CC(C)NCC(O)c1ccc(O)c(O)c1 (configuration not stated)
[1]
  outcome: inactive
[2]
  Potency: inactive
[3]
  Potency: inactive

## CCC1(C)CC(=O)NC1=O (configuration not stated)
[1]
  outcome: inactive
[2]
  Potency: inactive
[3]
  Potency: inactive

## CN1CCN(C2=Nc3cc(Cl)ccc3Nc3ccccc32)CC1
[1]
  outcome: inactive
[2]
  Potency: inactive
[3]
  Potency: inactive

## NC(CO)C(=O)NNCc1ccc(O)c(O)c1O (configuration not stated)
[1]
  outcome: inactive
[2]
  Potency: inactive
[3]
  Potency: inactive

## CN(Cc1cnc2nc(N)nc(N)c2n1)c1ccc(C(=O)N[C@@H](CCC(=O)O)C(=O)O)cc1
[1]
  outcome: inactive
[2]
  Potency: inactive
[3]
  Potency: inactive

## Clc1ccc2nsnc2c1NC1=NCCN1
[1]
  outcome: inactive
[2]
  Potency: inactive
[3]
  Potency: inactive

## O=C1N(c2ccccc2)c2ccccc2C1(Cc1ccncc1)Cc1ccncc1
[1]
  outcome: inactive
[2]
  Potency: inactive
[3]
  Potency: inactive

## COc1cc2nc(N3CCN(C(=O)C4COc5ccccc5O4)CC3)nc(N)c2cc1OC (configuration not stated)
[1]
  outcome: inactive
[2]
  Potency: 18 µM (active) and inactive
[3]
  Potency: inactive

## Nc1nc2c(ncn2COC(CO)CO)c(=O)[nH]1
[1]
  outcome: inactive
[2]
  Potency: inactive
[3]
  Potency: inactive

## NS(=O)(=O)c1cc2c(cc1Cl)NCNS2(=O)=O
[1]
  outcome: inactive
[2]
  Potency: inactive
[3]
  Potency: inactive

## NCCS(=O)(=O)O
[1]
  outcome: inactive
[2]
  Potency: inactive
[3]
  Potency: inactive

## NC12CC3CC(CC(C3)C1)C2
[1]
  outcome: inactive
[2]
  Potency: inactive
[3]
  Potency: inactive

## CC(C(=O)O)c1cccc(C(=O)c2ccccc2)c1 (configuration not stated)
[1]
  outcome: inactive
[2]
  Potency: inactive
[3]
  Potency: inactive

## CC1COc2c(N3CCN(C)CC3)c(F)cc3c(=O)c(C(=O)O)cn1c23 (configuration not stated)
[1]
  outcome: inactive
[2]
  Potency: inactive
[3]
  Potency: inactive

## CCCNCC(O)COc1ccccc1C(=O)CCc1ccccc1 (configuration not stated)
[1]
  outcome: inactive
[2]
  Potency: inactive
[3]
  Potency: inactive

## CN(C)c1nc(N(C)C)nc(N(C)C)n1
[1]
  outcome: inactive
[2]
  Potency: inactive
[3]
  Potency: inactive

## NC(=O)OCC(COC(N)=O)c1ccccc1
[1]
  outcome: inactive
[2]
  Potency: inactive
[3]
  Potency: inactive

## Cc1ccccc1N1C(=O)c2cc(S(N)(=O)=O)c(Cl)cc2NC1C (configuration not stated)
[2]
  Potency: inactive
[3]
  Potency: inactive

## Clc1ccc2c(c1)C(N1CCNCC1)=Nc1ccccc1O2
[1]
  outcome: inactive
[2]
  Potency: inactive
[4]
  outcome: inactive
[5]
  outcome: inactive
[6]
  outcome: inactive

## O=C(C1CCCCC1)N1CC(=O)N2CCc3ccccc3C2C1 (configuration not stated)
[2]
  Potency: inactive

## CCOC(=O)c1ncn2c1CN(C)C(=O)c1cc(F)ccc1-2
[1]
  outcome: inactive
[2]
  Potency: inactive
[3]
  Potency: inactive

## Fc1ccc([C@@H]2CCNC[C@H]2COc2ccc3c(c2)OCO3)cc1
[1]
  outcome: inactive
[2]
  Potency: inactive
[3]
  Potency: inactive

## CC(COc1ccccc1)N(CCCl)Cc1ccccc1 (configuration not stated)
[2]
  Potency: inactive
[3]
  Potency: inactive

## C[C@](N)(Cc1ccc(O)c(O)c1)C(=O)O
[2]
  Potency: inactive

## CC[C@@]1(O)C(=O)OCc2c1cc1n(c2=O)Cc2cc3c(CN(C)C)c(O)ccc3nc2-1
[1]
  outcome: inactive
[2]
  Potency: inactive
[4]
  outcome: inactive
[5]
  outcome: inactive
[6]
  outcome: inactive

## COc1ccc2c(c1)c(CC(=O)O)c(C)n2C(=O)c1ccc(Cl)cc1
[2]
  Potency: inactive
[3]
  Potency: inactive

## O=C(CCCN1CCC(O)(c2ccc(Cl)cc2)CC1)c1ccc(F)cc1
[1]
  outcome: inactive
[2]
  Potency: inactive
[3]
  Potency: inactive

## CN1C2CCC1CC(OC(=O)C(CO)c1ccccc1)C2 (configuration not stated)
[1]
  outcome: inactive
[2]
  Potency: inactive
[3]
  Potency: inactive

## O=C(c1ccc(F)cc1)C1CCN(CCn2c(=O)[nH]c3ccccc3c2=O)CC1
[1]
  outcome: inactive
[2]
  Potency: inactive
[3]
  Potency: inactive
[4]
  outcome: inactive
[5]
  outcome: inactive
[6]
  outcome: inactive

## CCC1(c2ccccc2)C(=O)NCNC1=O
[2]
  Potency: inactive

## C[C@@H]1CC(=O)NN=C1c1ccc(NN=C(C#N)C#N)cc1
[2]
  Potency: inactive

## Clc1ccccc1C(c1ccccc1)(c1ccccc1)n1ccnc1
[2]
  Potency: inactive

## CC1(CN2CCC(n3c(=O)[nH]c4ccccc43)CC2)OCc2ccccc2-n2cccc21 (configuration not stated)
[2]
  Potency: inactive

## CC12CC3CC(C)(C1)CC(N)(C3)C2
[2]
  Potency: inactive

## CN(C)C(=O)C(CCN1CCC(O)(c2ccc(Cl)cc2)CC1)(c1ccccc1)c1ccccc1
[1]
  outcome: inactive
[2]
  Potency: inactive
[3]
  Potency: inactive

## CN(C)CCOC(c1ccccc1)c1ccccc1
[2]
  Potency: inactive
[3]
  Potency: inactive

## Cn1c(=O)c2[nH]cnc2n(C)c1=O
[2]
  Potency: inactive
[3]
  Potency: inactive

## Cc1cc(C(C)(C)C)c(O)c(C)c1CC1=NCCN1
[1]
  outcome: inactive
[2]
  Potency: inactive
[3]
  Potency: inactive
[4]
  outcome: inactive
[6]
  outcome: inactive

## COc1ccccc1OCCNCC(O)COc1cccc2[nH]c3ccccc3c12 (configuration not stated)
[1]
  outcome: inactive
[2]
  Potency: inactive
[3]
  Potency: inactive
